Data: PubChem BioAssay (NCI)
Several values for one entry are separate records, joined by “and”; a condition that tells them apart may be missing. Identical values can stand only once. This is part of a sample that, as a whole, favours compounds with a hit. Of some 83,000 tested, about 20% had one in any assay.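 The endpoint reported here, percent growth, reads 100 for growth as untreated, 0 for no net growth and -100 for all cells dead.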 Unmarked numbers belong to inactive results. Activity calls are given as the source filed them. Rule for the calls: active = growth percent below 10; inactive = the rest.

test system: HL-60(TB) leukemia; experiment: NCI-60 one-dose screen, 48 h (100 = growth as untreated, 0 = no growth, -100 = all killed); conditions: 10 µM unless noted

Compound	growth
Cc1cc(O)c2c(c1O)C(=O)C13C(=C2O)C(=O)C2C(O)C1C1C(O)C3C(=O)C3=C(O)c4c(O)cc(C)c(O)c4C(=O)C321 (configuration not stated)	-19.7% (active)
COc1cc(-c2nc(-c3nnc(-c4ccc(F)c(Cl)c4)o3)c3ccccn23)cc(OC)c1OC	56.4%
CCOP(=O)(OCC)c1nc(-c2ccccc2)oc1NCc1cccnc1	102%
CCCC(=O)NC(c1ccc2c(c1)OCO2)c1ccc2cccnc2c1O (configuration not stated)	-47.7% (active)
CO[C@]12C=C/C(=C(/C(=O)OCc3cccnc3)C(=O)CCCCCCCC[C@@]3(OC)C=C/C(=C(/C(=O)OCc4cccnc4)C(=O)CCCCCCCC1)O3)O2	-20.2% (active)
Nc1c(C(=O)Nc2cccc(Br)c2)sc2nc3c(cc12)C(O)CCC3 (configuration not stated)	-2.37% (active)
Cc1cc(N2CCCC2)nc(N(CCNc2ccnc3cc(Cl)ccc23)Cc2ccco2)n1	-52.8% (active)
Nc1c(C(=O)c2ccc(Br)cc2)sc2nc3c(cc12)CCCC3	94.7%
COc1ccc(-c2cc(-c3cc(OC)ccc3OC)nc(SCC(=O)c3ccccc3)c2C#N)cc1	98.4%
Cc1cc2nc3ccc(=[N+](C)C)cc-3sc2cc1N	-50.3% (active) and -34.8% (active)
Cc1cc(Nc2ccc(C)c(Cl)c2)n2nc(C(F)(F)F)nc2n1	100%
CC1(C)CC(=O)c2cc3c(N)c(C(=O)Nc4ccc(Cl)cc4)sc3nc2C1	107%
CCCCCCCCCCCCCCCCCCOc1ccccc1CC(=O)OCC[N+]1(C)CCCC1	22.9%
COC(=O)c1cc(=O)nc(N/N=C/c2ccco2)s1	116%
CNC(C)=O	107%
Cc1ccc(-c2nc([P+](c3ccccc3)(c3ccccc3)c3ccccc3)c(N3CCOCC3)o2)cc1	-27.7% (active)
CCn1c(Sc2nnc(NC(=O)CCN3CCCC3)s2)nc2c1c(=O)n(C)c(=O)n2C	104%
CCN(C(C)=O)c1ccc([N+](=O)[O-])cc1	114%
CC[C@@H](C(=O)[C@@H](C)[C@@H](O)[C@H](C)[C@@H]1O[C@@H]([C@@H](CC)C(=O)NCCc2ccc(F)cc2)CC[C@@H]1C)C1O[C@]2(C=CC(=O)[C@]3(CC[C@@](C)([C@H]4CC[C@](O)(CC)[C@H](C)O4)O3)O2)[C@H](C)C[C@@H]1C (some centres not stated)	6.93% (active)
C[C@@H]1CCC[C@H]1CC(N)C(=O)O (some centres not stated)	112%
O=C(O)c1c2c(nc3ccccc13)Cc1ccccc1-2	92.8% and 112%
Nc1nc(SC/C=C/CCl)c2[nH]cnc2n1	97.8% and 103%
COc1cccc(-c2nn(-c3ccccc3)cc2-c2ccnc(NCCNC(=O)Nc3ccc(Cl)c(Cl)c3)c2)c1	0.89% (active)
CCc1c(CC(=O)O)c2cc(C)ccc2n1Cc1ccc(Cl)cc1	89.3% and 161%
O=C(N=Nc1c(O)[nH]c2ccc(F)cc12)c1cc2ccccc2[nH]1	79.3%
O=[N+]([O-])c1ccc(Oc2cccnc2)c([N+](=O)[O-])c1	-10.1% (active)
O=C1OC(c2ccc(-c3ccccc3)cc2)=C/C1=C/c1cccs1	75%
